Each structure is given as a SMILES string. Among all 2,500 compounds or so, about 1,100 (44%) were called active.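 The calls were made as follows: active = inhibition above 50% at 4 µM in the single-point screen; inactive = inhibition of 50% or less.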 The set was probably picked from earlier hits. The list shows a part of the results.

A short description of this test: blockers of TNF-a NF-kB luciferase induction – cell-based, HEK293T NF-kB-Luc, luminescence, selectivity assay for NOD1/NOD2 signaling inhibitor project, primary screen (AID 1852). Conditions: TNF-a induced, 14 h, at 4 µM, hits give high values.
In general, inhibition refers to the relative decrease from the control value, in per cent. With `O=S(=O)(c1ccc(Cl)cc1)c1snnc1-c1ccccc1`, the inhibition was 44.1% (inactive). On to `COC(=O)c1sccc1NC(=O)CSc1ccccc1NS(=O)(=O)c1ccc(Br)cc1`, for which the inhibition is 26.3% (inactive). The result for `O=C(Cn1nc([N+](=O)[O-])nc1Br)NC(c1ccccc1)c1ccccc1` reads -0.7% (inactive); that for `Cc1[nH]c2ccccc2c1C(=O)CCl`, 95.3% (active). The result for `Oc1c(CN2CCc3ccccc3C2)cc(Cl)c2cccnc12` reads 101% (active). Regarding `COc1cc(CNc2ccc3[nH]c(=O)[nH]c3c2)cc(Br)c1OCc1ccccc1F`, the inhibition is 61% (active).

In the case of `COc1ccc2cc3c(N)nn(C(=O)Cc4c[nH]c5ccccc45)c3nc2c1`, the inhibition was 91.9% (active). Take `CS(=O)(=O)N1CCC(C(=O)Nc2cc(Cl)c(Cl)cc2Cl)CC1`: the inhibition was 30.2% (inactive). The result for `CC1CCc2c(sc(NC(=O)CSc3ncn[nH]3)c2C#N)C1` (centres undefined) reads 68.2% (active). Consider `COc1ccc(S(=O)(=O)n2ccc(C(C)Oc3ccc(-c4ccccc4)c(F)c3)n2)cc1` (centres undefined), for which the inhibition is 20.1% (inactive). The result for `COc1ccc(C2(c3ccc(OC)cc3)NC(=O)N(CC(=O)Nc3ccc(C(N)=O)cc3)C2=O)cc1` reads 59.3% (active); that for `C/C(=N\NC(=O)c1nnn(-c2nonc2N)c1-c1ccccc1)c1ccccc1O`, 93.1% (active); that for `N#Cc1ccc(NC(=O)Nc2ccc(Cl)cc2)cc1`, 22.5% (inactive). Take `C/C(=N\NC(=O)c1n[nH]c2c1CCC2)c1cccs1`: the inhibition is 46.3% (inactive). The result for `COc1cccc2cc(C(=O)C3=C(O)C(=O)N(c4cc(C)on4)C3c3cccs3)oc12` (centres undefined) reads -0.9% (inactive). Turning to `COc1ccccc1CNc1ncnc2sccc12`, the inhibition was 54.1% (active). As to `COc1ccc2[nH]c3c(c2c1)CCN1C(=O)N([C@@H](C)C(=O)NC2CC2)C(=O)[C@]31C`, the inhibition is 24.6% (inactive).

As to `Oc1cc2c(cc1C(c1ccc(Br)cc1)N1CCCC1)OCO2` (centres undefined), the inhibition was -3.2% (inactive).

Turning to `CCOC(=O)c1ccc2nc(Nc3nc4ccc(F)cc4s3)sc2c1`, the inhibition was -87.4% (inactive). For `O=C(Nc1c(Cl)ccc2nsnc12)c1ccc([N+](=O)[O-])o1`, the inhibition is 16% (inactive). The result for `Fc1ccc(CSc2nnc(-c3ccncc3)o2)cc1` reads 70.1% (active); that for `O=C(Nc1ccc2nc3n(c(=O)c2c1)CCCCC3)c1c(F)ccc([N+](=O)[O-])c1F`, 94.6% (active). The result for `CC(=O)NC(c1ccc(C)cc1)c1cc([N+](=O)[O-])c2cccnc2c1O` (centres undefined) reads 76.4% (active); that for `Cc1cc(C=O)c(C)n1-c1ccc(N2CCCCC2)c([N+](=O)[O-])c1`, 47.6% (inactive). Turning to `Cc1ccc(C(=O)NC(=C(Cl)Cl)S(=O)(=O)c2ccc(C)cc2)cc1`, the inhibition is 4.6% (inactive). Take `O=C(CN(Cc1ccc(Cl)cc1)C(=O)CNS(=O)(=O)c1ccc(F)cc1)NCC1CCCO1` (centres undefined): the inhibition was 38.4% (inactive). As for `O=C(CCc1nnc(-c2ccc(-c3ccccc3)cc2)o1)N1CCCCC1`, the inhibition was -6.8% (inactive).

Consider `CC(C)(C)c1ccc(-c2noc(CCC(N)=O)n2)cc1`, for which the inhibition was 73.6% (active). The result for `Cc1oc(-c2cccc3ccccc23)nc1CN1CCN(c2ncnc3ccccc23)CC1` reads 43% (inactive); that for `CCCOc1cccc(-c2cc(C(=O)N/N=C/c3ccccn3)c3ccccc3n2)c1`, 102% (active); that for `Cc1nc2ccc(NS(=O)(=O)c3ccc4c(c3)OCCO4)cc2s1`, 72.1% (active). The result for `CC(C)CCNC(=O)c1cc(-c2ccncc2)nc2ccc(S(=O)(=O)N3CCOCC3)cc12` reads 28.7% (inactive). For `CCc1nc(SCC(=O)N2CCN(c3ccccc3)CC2)c2oc3ccccc3c2n1`, the inhibition was 0.6% (inactive). The result for `COc1cccc(-n2c(CN3CCN(c4ccccc4)CC3)nc3ccc([N+](=O)[O-])cc3c2=O)c1` reads -0.2% (inactive).

For the compound `Cc1ccc(S(=O)(=O)/N=C2/C=C(Sc3ncn[nH]3)C(=O)c3ccccc32)c(C)c1`, the inhibition is 100% (active). With `Cc1ccc(C)c(NC(=O)c2ccccc2NS(=O)(=O)c2cc([N+](=O)[O-])ccc2C)c1`, the inhibition is 75.8% (active).

Take `Nc1ncnc(Sc2ccc(Cl)cc2)c1[N+](=O)[O-]`: the inhibition was 1% (inactive). In the case of `COc1ccc(CNc2ncnc3ccccc23)cc1`, the inhibition was 65.6% (active). Regarding `CCOC(=O)c1c(C)[nH]c(C(=O)OCC(=O)N2CCN(S(=O)(=O)c3ccccc3)CC2)c1C`, the inhibition is 0% (inactive). For `O=C(Nc1ccc(Cl)c(Cl)c1)Nc1ccccc1NS(=O)(=O)c1cccs1`, the inhibition is 94.3% (active). The result for `Cc1c(N=C2C=CC(=O)c3ccccc32)c(=O)n(-c2ccccc2)n1C` reads 76.4% (active); that for `O=C(Nc1ccc(N2CCN(C(=O)c3ccco3)CC2)c(Cl)c1)c1cc2ccccc2o1`, 99.1% (active). Turning to `COc1ccc2cc3c(N)nn(C(=O)c4ccc(Cl)c([N+](=O)[O-])c4)c3nc2c1`, the inhibition is 43.3% (inactive). `OCCCNc1nccc(-c2cc(Nc3cccc(Cl)c3)ncn2)n1`: the inhibition is 98.2% (active). The result for `Clc1ccc(CSc2nnc(-c3ccncc3)o2)cc1` reads 60.2% (active); that for `CCOC(=O)c1sc2ccccc2c1OC(=O)c1ccc(C)cc1`, 17.4% (inactive); that for `COc1cccc(CN(C)C(=O)c2cc(COc3ccc4ncccc4c3)on2)c1`, 56.4% (active).

For the compound `O=C(Nc1nc(-c2cccs2)cs1)c1ccc(S(=O)(=O)N2CCCC2)cc1`, the inhibition is 83.9% (active). As to `O=C(CSc1ncnc2c1oc1ccccc12)N1CCCc2ccccc21`, the inhibition was 18.1% (inactive). Take `CCCN(CC(=O)Nc1ccccc1C)C(=O)CCl`: the inhibition is 93.3% (active). As for `O=c1c(Cl)c(Cl)cnn1Cc1ccc(F)cc1`, the inhibition is 33.4% (inactive). `CCN(CC)S(=O)(=O)c1ccc(NC(=O)Nc2cccc(C(F)(F)F)c2)cc1`: the inhibition is 10.5% (inactive). The result for `N#CC1=C(N)N2C(=C(C#N)C1c1cccc(Br)c1)Nc1ccccc12` (centres undefined) reads 89.3% (active). With `Nc1ncc([N+](=O)[O-])c(N2CCCCCC2)n1`, the inhibition is 86.3% (active). The result for `O=C(/C(=C/c1cccc(Cl)c1)c1nc2ccccc2[nH]1)c1ccccc1` reads 31.9% (inactive); that for `CSc1ccccc1OCc1cc(C(=O)N2CCC(c3ccncc3)CC2)no1`, 29.9% (inactive); that for `Cc1ncoc1C(=O)NC1CCCc2c1cnn2-c1ccc(C(C)(C)C)cc1` (centres undefined), 74.7% (active). The result for `CCN(CC)S(=O)(=O)c1ccc(N2CCOCC2)c(NC(=O)c2cc([N+](=O)[O-])ccc2Cl)c1` reads -28.1% (inactive).

For the compound `COCCCN(C(=O)Cc1ccc(Cl)c(Cl)c1)c1c(N)n(Cc2ccccc2)c(=O)[nH]c1=O`, the inhibition was 7.8% (inactive). The result for `O=C(Nc1nc2cc3c(cc2s1)OCCO3)C1=COCCO1` reads 22.7% (inactive); that for `C[n+]1c2n(c3ccccc31)N=C(c1cc(C(C)(C)C)c(O)c(C(C)(C)C)c1)CS2`, 82.3% (active). Regarding `COc1cc([N+](=O)[O-])cc(/C=C2/SC(=S)N(Cc3ccccc3)C2=O)c1O`, the inhibition was 81.1% (active). Consider `Cc1nc(N2CCN(c3ccccn3)CC2)c2c(C)c(C(=O)N3CCN(c4ccccc4F)CC3)sc2n1`, for which the inhibition was -27.6% (inactive).

Turning to `Cn1cc([N+](=O)[O-])c(C(=O)Nc2cc(Oc3ccccc3)cc([N+](=O)[O-])c2)n1`, the inhibition is 73.2% (active). As for `O=[N+]([O-])c1ccc(Oc2ccc(F)cc2Br)c2ccncc12`, the inhibition was 66.6% (active). The result for `CC(=O)Nc1ccccc1OCC(=O)c1cc(C)n(Cc2cccs2)c1C` reads 28.3% (inactive); that for `CCC(=O)NC(c1ccc(C)cc1)c1cc([N+](=O)[O-])c2cccnc2c1O` (centres undefined), 84.6% (active). The result for `Brc1ccc2ncnc(NCc3cccnc3)c2c1` reads 65.2% (active). The result for `Cc1ccc(NC(=O)CSc2ncnc3ccccc23)cc1S(=O)(=O)N1CCCCC1` reads 57.7% (active).

On to `Cc1cc(C(=O)CCl)c(C)n1-c1cccc(S(=O)(=O)N2CCOCC2)c1`, for which the inhibition is 52.4% (active).

Regarding `CCc1cccc(C)c1NS(=O)(=O)c1cccs1`, the inhibition was -2.7% (inactive). The result for `Cc1ccc(S(=O)(=O)c2ccc([N+](=O)[O-])cn2)cc1` reads 38.5% (inactive). Consider `O=C(COc1ccc(Br)cc1Cl)NC(=S)N1CCc2ccccc21`, for which the inhibition is 104% (active). `CCn1cc([N+](=O)[O-])c(C(=O)N2N=C(c3ccc(OC)cc3OC)CC2c2ccccc2O)n1` (centres undefined): the inhibition was 86.6% (active). As to `S=c1[nH]nc(C2CCCCC2)n1/N=C/c1ccncc1`, the inhibition was 82.9% (active).

`O=[N+]([O-])c1cc(S(=O)(=O)Nc2cccc(C(F)(F)F)c2)ccc1-n1nnc2ccccc21`: the inhibition is 68.7% (active).

As to `O=C(NCc1cc(Br)cc(Br)c1OC(=O)c1ccccc1[N+](=O)[O-])c1ccccc1`, the inhibition is -35.5% (inactive).

On to `O=c1oc2ccccc2c(Nc2cc3ccccc3cc2O)c1[N+](=O)[O-]`, for which the inhibition was -0.3% (inactive). The result for `Cc1c(C(C)NC(=O)c2cc(COc3cccc4cnccc34)on2)cnn1C` (centres undefined) reads 53.8% (active). As to `CCn1nc(C)c(NC(=O)/C=C/c2ccc(OC)c(COc3ccc(Br)cc3)c2)c1C`, the inhibition is 38.5% (inactive). `CCn1nc(NS(=O)(=O)c2ccc([N+](=O)[O-])cc2)c2cc3cccc(C)c3nc21`: the inhibition was 19.3% (inactive). As to `CCc1nn2cc(C(=O)c3cc(Cl)ccc3O)cnc2c1-c1ccc(F)cc1`, the inhibition is -6% (inactive). The result for `O=[N+]([O-])c1ccc(N2CCN(c3ccccc3)CC2)nc1` reads -49.6% (inactive). Regarding `Cc1ccc(S(=O)(=O)Nc2ccc(Br)cc2/C=N/n2cnnc2)cc1`, the inhibition is 47.3% (inactive). Regarding `CC(/C=C/c1ccccc1)=N/NC(=O)c1cc([N+](=O)[O-])cc([N+](=O)[O-])c1`, the inhibition was 102% (active).

Consider `COc1ccc(S(=O)(=O)c2c(O)cc(C)c(NS(=O)(=O)c3ccccc3)c2C)cc1`, for which the inhibition was 46.9% (inactive). The result for `Nc1nn2c(-c3ccccc3)cc(=O)[nH]c2c1N=Nc1ccc(O)cc1` reads -17.5% (inactive); that for `CC(Oc1ccc(Br)cc1)c1nc2c3ccccc3nc(=S)n2[nH]1` (centres undefined), 101% (active). Consider `CC(=O)c1cccc(Nc2ncnc3ccc(Br)cc23)c1`, for which the inhibition is 60.8% (active). The result for `Cc1nn(Cc2ccc(Cl)cc2)c(C)c1NC(=O)c1noc2c1CCc1ccccc1-2` reads 105% (active); that for `COc1ccc(-n2nc3c(c2NC(=O)CCl)CSC3)cc1`, -4.5% (inactive); that for `CCCCCCCCCn1c2c(c(=N)c3c1CCC3)CCCC2`, 91.2% (active).

In the case of `CCOc1ccc(NC(=O)c2ccccc2NS(=O)(=O)c2ccc(F)cc2)c([N+](=O)[O-])c1`, the inhibition was 11.5% (inactive). With `Cc1ccc(NCC(=O)N/N=C\c2ccc([N+](=O)[O-])o2)cc1`, the inhibition was 35.7% (inactive).
